# Assay results taken from PubChem BioAssay (NCATS).
# Inconclusive results are not listed. Active and inactive are the calls of the source. Unless noted, the rule behind the calls is not given here.
# Assay: qHTS Assay for Identifying Gametocytocidal Compounds (AID 743244; active = well fitted curve in the direction sought with a large enough effect;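 note: % is set by controls: 0 for no effect and ±100 for the full control effect; actives lower the fluorescent signal which means gametocytes are killed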)
# Settings: P. falciparum 3D7 stage III-V gametocytes, alamarBlue, 72 h; max response: stronger effect = lower value
# Summary of the method: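 Late gametocytes (III–V), P. falciparum 3D7; 72 h drug, then 24 h alamarBlue; resazurin reduction read by fluorescence.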
row,SMILES,max response
1,CC1=C(C(=O)OC(C)C)C(c2cccc([N+](=O)[O-])c2)C(C(=O)OC2CN(C(c3ccccc3)c3ccccc3)C2)=C(N)N1 (centres undefined),7.23% (inactive)
2,CNCC[C@@H](Oc1ccccc1C)c1ccccc1,-11.3% (inactive)
3,NCCC(O)(P(=O)(O)O)P(=O)(O)O,1.74% (inactive)

# Assay: qHTS profiling of the MIPE4 collection as inhibitors of Plasmodium falciparum (3D7) proliferation (AID 743344);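 note: scaled between DMSO vehicle wells and 0.29 µM artemisinin as full inhibition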
# Settings: P. falciparum 3D7 in erythrocytes, SYBR Green DNA fluorescence, 72 h; at 28.5 µM (top of the series) unless noted
# Summary of the method: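 Parasite DNA was quantified by SYBR Green I fluorescence (ex 485, em 535 nm) after overnight lysis in saponin/Triton buffer at room temperature. Cultures at 0.3% parasitemia and 2.5% hematocrit were first exposed to compound for 72 h at 37 C; signals were normalised to artemisinin (0.29 uM) and vehicle wells.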
row,SMILES,"parasite growth, % of DMSO control"
1,CN1CCN(CCCN2c3ccccc3Sc3ccc(S(=O)(=O)N(C)C)cc32)CC1,63.5% [at 9.64 µM]
2,Cc1cccc(C)c1NC(=O)CN1CCN(CCCC(c2ccc(F)cc2)c2ccc(F)cc2)CC1,13.4%
3,COc1ccc(CN2CCN(C(c3ccc(F)cc3)c3ccc(F)cc3)CC2)c(OC)c1OC,4.59%
4,COc1cccc(CCc2ccccc2OCC(CN(C)C)OC(=O)CCC(=O)O)c1 (centres undefined),7.32%
5,CC[C@@H](CO)NCCN[C@@H](CC)CO,98.8%
6,CC1=C(C(=O)OC(C)C)C(c2cccc([N+](=O)[O-])c2)C(C(=O)OC2CN(C(c3ccccc3)c3ccccc3)C2)=C(N)N1 (centres undefined),6.8%
